Screens from PubChem.
Only a selection was taken, and hits are over-represented in it overall.
TTR transcr act = TTR transcription activation, primary screen; SH-SY5Y TTR promoter Gaussia luciferase, luminescence; 100% = recombinant luciferase protein wells; activation, % at 16.7 µM; 1.3% of 92,000 active; AID 1117267;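 active = activation above the mean of all tested compounds plus 3 SD, cut at about 9.5% in these data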;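 also: cells exposed to compounds for one day before reading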
A number is an active result; - = inactive.

SMILES	TTR transcr act
CSc1ncccc1C(=O)NNC(=O)c1csc(N2CCOCC2)n1	-
Cn1c(O)c(N=NC(=N)N)c2ccccc21	17.3
O=C(CN1CCOCC1)Nc1ccc(-c2nc3ccccc3[nH]2)cc1	-
Cc1ccc(-c2nc3ncccn3c2NC(=O)Nc2ccc(OC(F)(F)F)cc2)cc1	-
CN(Cc1ccccc1)C(=O)OCc1cn(Cc2ccccc2C(F)(F)F)nn1	-
O=C(Nc1ccc(F)cc1)C1CCN(C(=O)NCc2ccccc2)CC1	-
S=C(c1nc2ccccc2[nH]1)N1CCOCC1	10.0
O=C(CSc1nnc(Cc2ccccc2)n1-c1cccc(Cl)c1)N1CCOCC1	22
Cc1ccc(CC(=O)NCc2ccc(F)cc2)cc1	-
O=C(C1CCN(c2nc(-c3ccc(Br)cc3)cs2)CC1)N1CCNCC1	-
COc1ccccc1NC(=O)CCC(=O)Nc1ccccc1OC	9.9
CCOC(=O)[C@]12CCCC=C1N(CCCOC)C(=O)[C@@H]2CC(=O)N1CCSCC1	-
Cc1nn(-c2ccccc2)c(Cl)c1C(=O)NCC(C)C	-
COc1ccc(-c2n[nH]c(=S)n2-c2ccc(Br)cc2)cc1OC	-
COC(=O)c1cc(COC(=O)c2cccnc2SC)oc1C	40.8
O=C(Nc1cc2c(oc1=O)CCCC2=O)c1ccc(Cl)cc1	-
O=C(NCc1ccccc1)c1cc(C2CCCN(S(=O)(=O)c3ccccc3)C2)on1 (stereo not given)	-
CC[C@@H](C)[C@H](NC(=O)OCc1ccccc1)c1nnc([C@@H](NC(=O)OCc2ccccc2)[C@@H](C)CC)o1	11
CC(=O)NC(C)c1cc(Cl)c2cccnc2c1O (stereo not given)	-
CCN1C(=NCCCOC(C)C)N[C@@H](c2ccccc2)[C@H](C(=O)OC)[C@H]1C	11.6
O=S1(=O)CC(N2CCC(Cc3ccccc3)CC2)CN1Cc1ccc(F)cc1 (stereo not given)	-
CS(=O)(=O)N(CC(=O)N/N=C/c1cc([N+](=O)[O-])ccc1Cl)c1ccccc1	-
CCCc1cc(NC(=O)CCl)n(-c2ccccc2)n1	-
COc1ccc(-c2cc3ccccc3n2CC(O)Cn2nc(C)cc2C)cc1 (stereo not given)	-
O=C(O)CCc1nn2cc(-c3ccccc3)nc2[nH]c1=O	-
SMILES	TTR transcr act
CN1C2=N[C@@H](c3ccccc3)CC(=O)N2/C(=C\c2ccccc2)[C@H]1c1ccccc1	-
COCCn1c(SCC(=O)NC(C)c2ccccc2)nc2ccccc21 (stereo not given)	-
Cc1ccc(S(=O)(=O)N2C[C@@H](C)[C@]3(C2)[C@H](O)[C@H](OC(=O)NCc2ccco2)C[C@H]2C(=O)N(c4ccccc4)C(=O)[C@H]23)cc1	-
CCc1ccn2cc(-c3cc(-c4ccccc4)no3)nc2c1	-
Cc1cc(NS(=O)(=O)c2cccc([N+](=O)[O-])c2)no1	-
CCN1C(=O)[C@H]2[C@H]3CN=C(SCc4ccc(C)cc4)N3[C@@](CC)(C(=O)OC)[C@H]2C1=O	-
COC(=O)[C@]12C[C@H](CC(=O)NCc3cccc(C(F)(F)F)c3)C(=O)N(Cc3ccco3)C1=C[C@H](C1CCCC1)O[C@@H]2C	-
CN(C)C(=O)c1ccc(Oc2ccc(C(=O)N(C)C)cc2)cc1	-
CCOc1ccc(CCNC(=O)c2cc3ccsc3n2C)cc1OCC	-
C=CCN1C(=O)[C@H](CC(=O)NCCC(C)C)[C@@]2(C(=O)OCC)CCCC=C12	-
CN(C(=O)COC(=O)c1c[nH]c(=O)[nH]c1=O)C1CCCCC1	23.1
CCn1cc(CNC(=S)Nc2cccc(Cl)c2C)cn1	-
C[C@@H]1CCN(C2CC2)S(=O)(=O)c2c(cccc2N2CC[C@H](O)C2)O1	-
Cc1ccc(S(=O)(=O)Nc2ccc(F)cc2)cc1C(=O)N1CCOCC1	-
CC(C)(C)OC(=O)C[C@H]1C/C=C\C[C@@H](CC(=O)N(CCO)Cc2ccccc2)C(=O)N2CCC[C@H]2COC1=O	-
